In the supplement of paper PMC12645437, “Orthogonal IMiD-Degron Pairs Induce Selective Protein Degradation in Cells” (ACS Chemical Biology, 2025):
In all, about 8,300 sequences were measured (“log2 fold change of degron read counts, EGFP-low vs EGFP+ sorted cells (limma voom), compound-induced degradation”: median about -1.1, highest 2% from about 3.2 on). The full list was thinned out, with the highest values kept by preference.

T1: CRBN, Q96SW2
T1 chain: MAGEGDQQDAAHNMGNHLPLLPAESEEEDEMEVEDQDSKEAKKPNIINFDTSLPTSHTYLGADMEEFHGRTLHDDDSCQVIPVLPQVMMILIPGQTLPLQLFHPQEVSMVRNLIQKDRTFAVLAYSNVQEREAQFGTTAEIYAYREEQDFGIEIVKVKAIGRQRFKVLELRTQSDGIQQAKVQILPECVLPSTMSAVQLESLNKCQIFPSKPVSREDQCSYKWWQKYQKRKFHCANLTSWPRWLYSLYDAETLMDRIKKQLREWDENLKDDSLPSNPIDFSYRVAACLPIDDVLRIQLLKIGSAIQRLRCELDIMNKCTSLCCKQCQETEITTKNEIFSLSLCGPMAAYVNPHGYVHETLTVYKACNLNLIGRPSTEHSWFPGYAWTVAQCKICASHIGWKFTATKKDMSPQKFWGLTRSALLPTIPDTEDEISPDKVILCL


Target: T1, CRBN, Q96SW2
Assay: log2 fold change of degron read counts, EGFP-low vs EGFP+ sorted cells (limma voom), compound-induced degradation; higher = more compound-induced degradation of the degron-EGFP fusion; degrons are variants of IKZF1/3 zinc finger 2; compound dose not given here
Conditions: Jurkat, 18 h
[1] = compound: compound 19 (5-tert-butyl-thalidomide)
[2] = compound: compound 22 (5-morpholino-thalidomide)
[3] = compound: compound 33 (diphenyl IMiD analogue)
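Also: pooled lentiviral library of zinc finger degron-EGFP fusions in mCherry-positive Jurkat cells, FACS-sorted after compound exposure, with degron abundance counted by next-generation sequencing.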

Sequence	log2 fold change of degron read counts [1]	log2 fold change of degron read counts [2]	log2 fold change of degron read counts [3]	log2 fold change of degron read counts (compound: thalidomide)
FACNQCGAFFTQKGNLLRHIKL [46F_47A_49N_50Q_52G_53A_54F_55F_67L_, Q9UKT9]	-1.64	-2.14	-1.53	-2.28
FRCEICGRGFTQKGNLLRHIKL [46F_47R_49E_50I_52G_53R_54G_55F_67L_, Q9UKT9]	-2	-1.92	-0.0801	-0.562
FECEVCGASFTQKGNLLRHIKL [46F_47E_49E_50V_52G_53A_54S_55F_67L_, Q9UKT9]	2.09	-1.03	1.48	2.32
FDCEVCGASFTQKGNLLRHIKL [46F_47D_49E_50V_52G_53A_54S_55F_67L_, Q9UKT9]	2.81	0.541	0.131	0.979
FSCEVCGASFTQKGNLLRHIKL [46F_47S_49E_50V_52G_53A_54S_55F_67L_, Q9UKT9]	3.58	2.8	2.27	1.63
FCCEVCGASFTQKGNLLRHIKL [46F_47C_49E_50V_52G_53A_54S_55F_67L_, Q9UKT9]	3.45	2.85	2.25	2.34
FGCEVCGASFTQKGNLLRHIKL [46F_47G_49E_50V_52G_53A_54S_55F_67L_, Q9UKT9]	3.37	2.27	1.58	0.816
FWCEVCGASFTQKGNLLRHIKL [46F_47W_49E_50V_52G_53A_54S_55F_67L_, Q9UKT9]	3.77	3.54	2.67	1.37
FTCEVCGASFTQKGNLLRHIKL [46F_47T_49E_50V_52G_53A_54S_55F_67L_, Q9UKT9]	2.27	2.96	2.53	3.12
FKCEVCGASFTQKGNLLRHIKL [46F_47K_49E_50V_52G_53A_54S_55F_67L_, Q9UKT9]	1.43	-1.05	-2	0.154
FWCNVCGASFTQKGNLLRHIKL [46F_47W_49N_50V_52G_53A_54S_55F_67L_, Q9UKT9]	1.46	3.01	1.08	-0.303
